# Mtb MbtI inh = MbtI salicylate synthase inhibitors, primary screen, biochemical, fluorescence intensity; purified MbtI enzyme, fluorescence intensity read-out; inhibition, % (no concentration beside the values); 100,000 tested, 0.89% active; AID 493033, 2011; in the data active = inhibition mostly above about 56%, no sharp cut-off; inactive = mostly below about 77%
# PV pol inh = poliovirus RdRp elongation inhibitors, primary screen, biochemical, fluorescence polarization, total intensity; Genome polyprotein (Poliovirus type 1 (strain Mahoney)), P03300; poliovirus polymerase elongation; active compounds read low; % elongation, % (compound at 16.7 µg/mL); 150,000 tested, 0.66% active; AID 588519, 2011; in the data active = % elongation below about 90%
# Target sequence (P03300 1749-2209 limits assumed): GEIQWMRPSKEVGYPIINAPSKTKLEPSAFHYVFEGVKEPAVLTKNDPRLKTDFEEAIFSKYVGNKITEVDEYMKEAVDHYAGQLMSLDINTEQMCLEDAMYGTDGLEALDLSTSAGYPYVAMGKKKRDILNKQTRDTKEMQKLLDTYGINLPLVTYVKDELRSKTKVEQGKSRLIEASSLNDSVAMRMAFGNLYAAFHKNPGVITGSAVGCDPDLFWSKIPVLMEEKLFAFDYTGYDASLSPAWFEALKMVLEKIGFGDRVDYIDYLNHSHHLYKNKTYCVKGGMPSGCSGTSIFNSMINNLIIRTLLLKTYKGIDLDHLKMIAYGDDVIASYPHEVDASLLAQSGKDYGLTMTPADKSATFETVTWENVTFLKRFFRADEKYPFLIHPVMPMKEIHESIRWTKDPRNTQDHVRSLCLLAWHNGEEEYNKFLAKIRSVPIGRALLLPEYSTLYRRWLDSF
# AID504770 = growth inhibition of E. coli YBA685, primary screen, V. cholerae RctB inhibitors. AID 504770, 2011. 130,000 tested, 0.27% active. E. coli YBA685 rctB-dependent plasmid, OD600 growth, 3 h; active compounds read low. z-score (test concentration not listed); in the data active = z-score below about -2, passing the limit was not always enough
# Mtb MenB inh = M. tuberculosis MenB inhibitors, primary screen, biochemical, absorbance; inhibition, % (test concentration not listed); 100,000 tested, 0.43% active; AID 540299, 2011; MenB enzyme assay, absorbance read-out; in the data active = inhibition above about 21%, passing the limit was not always enough
# A number is an active result; . = inactive; / = no result shown; + = active, no number. Hits are enriched below; roughly 1.4% of the tested compounds scored in any of these assays.
SMILES,Mtb MbtI inh,PV pol inh,AID504770,Mtb MenB inh
CC(C)Cn1c(=O)c2sccc2n2c(=S)sc(-c3ccccc3)c12,68,.,.,.
O=C(CSc1nnc(SCC(=O)N2CCCC2)s1)N1CCCC1,91,.,.,.
COC(=O)/C=C/S(=O)(=O)c1ccc2ccccc2c1,100.9,.,.,.
CC(C)C(C)(C#N)NC(=O)CN1CCOCC1 (stereo unspecified),.,.,.,.
CC(C)C(=O)Nc1cccc2nsnc12,/,.,.,.
O=C(CN1C(=O)S/C(=C/c2ccc(Cl)cc2)C1=O)N1CCCCCC1,.,.,.,/
S=c1[nH]nc(-c2ccncc2)n1C1CC1,60,/,.,.
Cc1nc(Cc2nnc(SCc3cn4cccc(C)c4n3)o2)cs1,.,.,.,.
Cc1ccc(-c2csc(-c3nnn(-c4ccc(C)c(C)c4)c3N)n2)cc1,.,27,.,.
CC1=CC(=O)C(CCOCCC2=CC(=O)C(C)=CC2=O)=CC1=O,100,.,.,.
CCn1cc(C(=O)O)c(=O)c2cc(F)c(F)cc21,.,.,.,.
Nc1cccc(C(=O)N2CCOCC2)c1,.,.,.,.
C1=CSC(=C2SC=CS2)S1,.,59.0,-3.65,+
O=c1n(CN2CCOCC2)c2ccccc2n1CN1CCOCC1,/,.,.,.
O=C(N/N=C/c1ccco1)C1CN(S(=O)(=O)c2ccccc2)CCN1S(=O)(=O)c1ccccc1 (stereo unspecified),84,.,.,.
O=C(CSc1nnc(-c2ccco2)c(-c2ccco2)n1)N1c2ccccc2Sc2ccc(Cl)cc21,.,.,.,33
COc1ccc2c(c1)Cc1sc(NC(=O)c3cccc(Cl)c3)nc1-2,/,63,/,/
COc1ccccc1OCCNc1ncnc2sccc12,.,.,.,.
S=c1[nH]nc(Nc2ccccc2)n1-c1ccccc1,58,.,.,.
Oc1c(C(c2ccc(C(F)(F)F)cc2)N2CCOCC2)ccc2cccnc12 (stereo unspecified),64,.,.,.
C=CCNC(=S)N1CCC(C(=O)c2ccc(C)cc2)CC1,.,.,.,.
NC(=O)CN(C1CCCCC1)S(=O)(=O)c1ccc(Br)cc1,.,.,.,41
Cc1cccc(C)c1Nc1nn2c(=O)c3ccccc3nc2s1,.,88,.,.
Cc1ccccc1NC(=S)N/N=C/c1ccc(O)cc1O,.,81,.,.
COC(=O)c1sc(NC(=O)C(F)(F)F)c(C(=O)OC)c1C,.,.,.,.
SMILES,Mtb MbtI inh,PV pol inh,AID504770,Mtb MenB inh
O=C(Nc1ccccc1)C(=S)NCc1ccco1,.,.,.,.
S=c1n(CN2CCOCC2)c2ccccc2n1-c1ccccc1,99.0,72.0,.,.
CCn1cc(-c2ccccc2)c(C(=O)O)c1C,.,.,.,.
Cc1ccccc1Nc1nn2c(=O)c3ccc(C(=O)NCc4ccccc4)cc3nc2s1,/,.,/,/
OCc1nc2ccccc2n1Cc1ccccc1Cl,.,.,.,.
Cc1ccc(S(=O)(=O)N(C)C)cc1,.,.,.,/
Cc1ccc2nc(COC(=O)C3=COCCO3)cc(=O)n2c1,.,.,.,.
COc1ccc(OC)c(CNC(=O)c2cc3c(-c4ccc(OC)c(OC)c4)nn(C)c3s2)c1,/,.,/,/
O=c1oc2cc(Cl)c(O)c(Cl)c2s1,99.4,.,.,.
CC(C)n1nnc(CC(N)=O)n1,.,/,.,/
CC(C)C/C=C1\CC/C(=C\c2ccc(N(C)C)cc2)C1=O,.,.,.,.
O=C(COCc1cc(-c2ccc3c(c2)OCO3)on1)Nc1ccc(OC(F)(F)F)cc1,.,.,-2.55,.
O=C(N1CCC(O)(c2cccnc2)CC1)C12CC3CC(CC(C3)C1)C2,.,.,.,25
COC(=O)C1=C(C)NC(=O)C1(NS(=O)(=O)c1ccc(C)cc1)C(F)(F)F (stereo unspecified),.,.,.,.
COC(=O)c1ccc(C(=O)OC)c(NC(=O)c2cc3nc(-c4ccc(C)cc4)cc(C(F)(F)F)n3n2)c1,/,.,/,/
Cc1cc(C)nc(SCC(=O)OCN2C(=O)c3ccccc3C2=O)n1,.,.,.,.
C=CCn1c(COc2ccccc2)nnc1SCC(N)=O,.,.,.,.
CN1C(=O)/C(=C/c2ccc(I)o2)C(=O)NC1=S,83,.,.,.
CC(=O)Nc1ccc(NC(=O)COCC(=O)O)cc1,.,.,.,.
CC(C)Cn1cc(NC(=O)Nc2cccc(C(F)(F)F)c2)c2ccccc2c1=O,/,70,/,/
O=C(CSC1=NCCS1)OCN1C(=O)c2ccccc2C1=O,.,.,.,38
CC1Cc2ccccc2N1C(=O)C1CCN(S(=O)(=O)c2ccc(-n3cnnn3)cc2)CC1 (stereo unspecified),.,.,.,39
Cc1ccc(SCc2cc(=O)n3nc(C)sc3n2)cc1,/,/,.,/
CC1CC(=S)Nc2ccccc2S1 (stereo unspecified),.,.,.,.
CNC(=O)CSc1nnc(-c2ccc3c(c2)OCO3)n1-c1ccccc1,.,.,.,.
SMILES,Mtb MbtI inh,PV pol inh,AID504770,Mtb MenB inh
Cc1nnc(NCCCN2CCOCC2)c2ccccc12,.,.,.,.
O=C1NC(=O)N(Cc2ccco2)C(=O)/C1=C\c1ccco1,.,.,.,.
CCC(=O)C1=C(c2ccc(F)cc2)N(C(=O)CC)n2cnnc2S1,/,86,/,/
CC1CCCC(NC(=O)CSc2ncn[nH]2)C1C (stereo unspecified),.,.,.,.
CCS(=O)(=O)NCC1COC2(CCCCC2)O1 (stereo unspecified),.,.,.,.
COc1ccc2nc(C(=O)O)sc2c1,/,86,.,.
CCn1cc(C(=O)O)c(=O)c2cc(F)c(N3CCN(C(=S)NC(=O)c4c(-c5ccccc5)noc4C)CC3)cc21,.,.,.,.
CN(C)C(=O)CSc1ccc(-c2ccc(F)cc2)nn1,.,.,.,.
COC(=O)COc1ccc2cccc(-n3cnnn3)c2c1,.,.,.,39
O=C1CCCC2=C1C1(O)C(=O)c3ccccc3C1(O)O2 (stereo unspecified),.,78,.,.
OCn1c(=S)sc2ccccc21,93,.,.,/
O=C(O)c1c(CN2CCN(c3ccccc3)CC2)c(O)c2ccccc2c1O,.,86,.,.
Cc1cc(C)nc(NCCS)n1,.,.,.,.
Cc1ccccc1N1C(=O)Cc2ccccc2C1=O,.,48,.,.
COc1cccc(C2C3=C(CC(C)(C)CC3=O)Nc3[nH]c(=O)[nH]c(=O)c32)c1 (stereo unspecified),.,.,.,.
CCCCn1c(=O)[nH][nH]c1=S,78,.,.,.
O=c1cc(CNC2CCCCC2)c2ccccc2[nH]1,.,.,.,30
O=C(OCc1cc(=O)oc2cc(O)ccc12)c1cc(Br)ccc1O,.,.,.,.
CC1CCN(S(=O)(=O)c2ccc(S(=O)(=O)N3CCCN(Cc4ccccc4)C3)cc2)CC1,.,.,.,36
Cc1ccc(C2=N/C(=C\c3c(C)nn(-c4ccccc4)c3N3CCCC3)C(=O)O2)s1,.,28,.,.
CCN(CC)Cn1c(=O)sc2ccccc21,.,.,.,.
CCCc1n[nH]c(=S)s1,89,87,.,.
O=C(O)c1cccc(I)c1,.,.,.,.
NC(=O)N1C(=O)C=CC1=O,.,/,-8.5,.

# High-throughput results from PubChem BioAssay.
